Most compounds without a hit are left out; they make up all but 5.4% or so of the library.
PP1 inh – blocks human PP1-alpha phosphatase, a PP5 counter-screen. P62136. purified PP1alpha, OMFP fluorescence. inhibition, % at 6.7 µM. actives 0.9% (n = 320,000). AID 2235;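 active means inhibition above the mean inhibition of all tested compounds plus 3 SD, computed separately for each screening campaign, cut at about 15% in these data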
Target sequence (P62136 whole entry, looked up): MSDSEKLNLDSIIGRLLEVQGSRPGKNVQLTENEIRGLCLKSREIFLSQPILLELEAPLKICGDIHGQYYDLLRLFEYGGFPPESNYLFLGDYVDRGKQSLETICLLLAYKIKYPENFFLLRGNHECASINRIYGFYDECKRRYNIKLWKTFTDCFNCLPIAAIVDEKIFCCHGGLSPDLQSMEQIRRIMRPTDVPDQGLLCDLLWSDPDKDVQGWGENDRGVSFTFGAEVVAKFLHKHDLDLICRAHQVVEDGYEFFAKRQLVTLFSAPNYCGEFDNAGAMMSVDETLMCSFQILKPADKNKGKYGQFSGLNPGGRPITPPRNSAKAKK
Calb FLC – affects C. albicans growth with fluconazole | C. albicans CaCi-2 (fluconazole-resistant clinical isolate) + fluconazole, Alamar Blue growth, 48 h | growth inhibition, % (no concentration beside the values) | actives 0.57% (n = 300,000) | AID 1979;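 active means growth inhibition above about 58% in most replicates, limit read from the data, passing the limit was not always enough; inconclusive means exactly half the replicates above a set limit; inactive means most replicates below a set limit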;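 further: all wells also contain fluconazole at 8 µg/ml as a sub-toxic cotreatment; 0% = median of DMSO wells and 100% = median of geldanamycin control wells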
PP5 primary – PP5 (human) phosphatase inhibition | P53041 | purified PP5c, OMFP substrate fluorescence | inhibition, % at 6.7 µM | actives 0.18% (n = 320,000);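 active means inhibition above the campaign's mean inhibition across all tested compounds plus 3 SD, cut at about 9.5% in these data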;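 further: 0% = DMSO only and 100% = 100 µM cantharidin control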
ALR inh – blocks human ALR sulfhydryl oxidase activity; inhibition, % (no concentration beside the values); purified ALR, DTT oxidation, H2O2 HRP-luminol luminescence; actives 3.8% (n = 290,000); AID 485317; P55789;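 active means mean replicate inhibition above about 79%, with every replicate also reaching it, limit read from the data; inconclusive means only one of the two criteria met; inactive means mean below limit and not every replicate reaching it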
Target sequence (P55789 whole entry, looked up): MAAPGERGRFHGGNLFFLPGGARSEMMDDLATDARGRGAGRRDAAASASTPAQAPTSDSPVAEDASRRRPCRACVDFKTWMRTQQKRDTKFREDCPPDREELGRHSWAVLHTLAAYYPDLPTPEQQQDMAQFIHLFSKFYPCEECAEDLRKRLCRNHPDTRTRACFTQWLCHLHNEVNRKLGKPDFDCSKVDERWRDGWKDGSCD
CSC inhib – cancer stem cell inhibition; cancer stem cell-like cells viability, luminescence; inhibition, % at 7.5 µM; actives 1.1% (n = 300,000); AID 2717; in the data active means inhibition above about 75%; inconclusive means no clear call, values can overlap the other calls; tested in HMLE shEcad cells
Starred values were filed as active, the others as inactive; ? = inconclusive; . = no result shown.

SMILES | PP1 inh | Calb FLC | PP5 primary | ALR inh | CSC inhib
COCCN(C(=O)CCN1C(=O)C2CC=CCC2C1=O)c1c(N)n(CC(C)C)c(=O)[nH]c1=O (stereo not drawn) | -1 | . | 0 | 1 | .
Cn1c(C(=O)NCc2cccnc2)cc2sc(Cl)cc21 | 3 | -6 | 2 | 94* | -8
CC(=O)NS(=O)(=O)c1ccc(NC(=O)c2cccc(S(=O)(=O)N3CCc4ccccc43)c2)cc1 | -5 | -4 | 0 | 97* | -1
C/C(CC(=O)Nc1ccc(N(C)C)cc1)=N\NC(=O)c1ccccn1 | -1 | -7 | -1 | 96* | 0
COCCNC(=S)N/N=C/c1ccc(OCc2ccc(C(=O)OC)cc2)c(OC)c1 | 2 | -2 | 4 | 0 | -11
O=C(Cc1ccccc1Cl)NCCCn1ccnc1 | -2 | -1 | -1 | -9 | -14
O=C(N/N=C/c1cccnc1)c1ccc(NC(=O)C(c2ccccc2)c2ccccc2)cc1 | 4 | -1 | 5 | -6 | .
Cc1ccccc1NC(=O)CC1SC(=O)N(c2ccccc2)C1=O (stereo not drawn) | 5 | -2 | 2 | 97* | -6
O=C(CSc1nnc(CNC(=O)c2ccccc2F)o1)c1ccc(Cl)cc1 | 3 | 8 | 3 | 99* | -8
O=C(CSc1cccc[n+]1[O-])c1cccs1 | -6 | 30 | 0 | 3 | -11
COc1ccccc1-c1n[nH]c(=S)n1N | -4 | -4 | -2 | -3 | -11
Oc1cc2c(c(Cl)c1O)CCNCC2c1ccccc1 (stereo not drawn) | 0 | 36 | -1 | 99* | 6
COc1cccc(-c2nnc3sc(-c4ccco4)nn23)c1 | -1 | 4 | 2 | -9 | -19
CN(C)c1ccc(C=Nc2cnn(C)c2C(N)=O)cc1 | -4 | 0 | 0 | 98* | -10
Cc1ccc(N/C=C(/C#N)c2ccsc2)cc1 | -4 | -3 | 2 | 98* | .
COC(=O)c1cc(OC)c(OC)cc1NC(=O)C(C)c1ccc([N+](=O)[O-])cc1 (stereo not drawn) | 2 | -8 | 1 | -13 | -9
Cc1ccc(S(=O)(=O)Nc2nc(C)c(NC(=O)OCCCl)s2)cc1 | -2 | -17 | 1 | 98* | 1
O=C(C[N+]1(CC#Cc2ccccc2)CCOCC1)c1ccc(Cl)cc1 | 0 | 13 | 2 | -12 | 20
Cc1cccc(C)c1N1CCN(c2n[nH]c(N)n2)CC1 | -2 | 5 | -1 | 96* | 1
CCN(C(=O)CN1CCc2ccccc21)c1c(N)n(Cc2ccccc2)c(=O)[nH]c1=O | -1 | -1 | -1 | 3 | -14
CN(C)c1ccc(/C=C(/NC(=O)c2ccccc2)C(=O)NCCCn2ccnc2)cc1 | -3 | 1 | 2 | 99* | 1
COc1ccc(-c2sc3ccccc3c2C#CCCO)cc1 | -4 | -2 | 3 | 2 | 92*
CC(=O)c1sc2c(c1N)c(=O)[nH]c(=O)n2-c1ccccc1 | -1 | -1 | -1 | . | -2
O=c1oc(-c2ccc(F)cc2)nc2ccsc12 | 2 | -10 | 0 | 83* | -10
CSc1ccc2[nH]c(=O)cc(C)c2c1 | -1 | 8 | 2 | 100* | -3
SMILES | PP1 inh | Calb FLC | PP5 primary | ALR inh | CSC inhib
CCSc1nnc(NC(=O)NC(C)(C(F)(F)F)C(F)(F)F)s1 | -2 | ? | 2 | . | -7
COc1cc(/C=C(/C(=O)c2cccs2)c2nc3ccccc3[nH]2)ccc1O | -4 | 3 | 1 | ? | 61
COc1ccc(OC)c(S(=O)(=O)N2CCc3ccccc3C2)c1 | -8 | 10 | -5 | -12 | 3
CC1CC(C)CN(S(=O)(=O)c2cccc3cccnc23)C1 (stereo not drawn) | 0 | -5 | -2 | 92* | -4
COCC(=O)Nc1nc2n(n1)C(c1ccccc1Cl)CC(c1ccc(OC)cc1)N2 (stereo not drawn) | -1 | 111* | 1 | -1 | -4
COc1ccc(OCC(=O)N/N=C/c2ccsc2)cc1 | 3 | 4 | -2 | . | -10
Cc1ccc(-c2cc(C(=O)O)c3sc(N4CCCCC4)nc3n2)cc1 | 3 | 10 | -1 | 98* | -1
Nc1ccc(Cl)cc1/C(=N/O)c1ccccc1 | 1 | -80 | 0 | 97* | -12
O=C(NC1CCCCCCC1)c1ccccc1O | -2 | -13 | 0 | . | 10
CCCCOC(=O)C1=C(C)NC2(O)c3ccccc3C(=O)C12O (stereo not drawn) | 0 | 1 | 9 | 26 | -4
CN(C)CC(C)(C)CNS(=O)(=O)c1cccc2nsnc12 | -2 | 9 | 0 | . | -5
CCN1CCN(c2cc(C)c3cc(NC(=O)Cc4ccccc4OC)ccc3n2)CC1 | -4 | -6 | 3 | -2 | 3
O=C(NN=Cc1cc(Br)c(O)c(Br)c1)c1ccccc1NS(=O)(=O)c1cccs1 | . | . | . | 89* | 11
Cc1c(Cl)ccc2c1NC(=O)[C@]21N[C@@H](Cc2ccccc2)[C@H]2C(=O)N(c3ccc(F)cc3)C(=O)[C@H]21 | 7 | 89* | 6 | -1 | 2
Fc1ccccc1NC(=S)NCCc1cccc(Cl)c1 | . | -25 | . | 3 | 10
Cc1nnc2sc(SCC(=O)Nc3nccs3)nn2c1=O | -4 | -10 | 1 | 99* | -5
CC(=O)Nc1ccc(NC(=O)Cn2c(=O)n(-c3ccc(F)cc3)c(=O)c3oc4ccccc4c32)cc1 | -3 | 1 | -1 | -28 | -8
Cc1noc(C)c1C(=O)NCCc1ccc(Cl)cc1 | 4 | 3 | -2 | 37 | 3
COCCn1c(SCC(=O)Nc2cc(C)cc(C)c2)nnc1C(C)C | -6 | -10 | 1 | 100* | -4
N#CCC(=O)Nc1nc(-c2ccc3c(c2)OCCO3)cs1 | 2 | -5 | 1 | 100* | -9
COCCCN1C(=O)C(O)=C(C(=O)c2ccc(C)o2)C1c1cccc(Br)c1 (stereo not drawn) | 18* | -3 | 2 | 6 | -4
CCC(C)NC(=O)c1ccc2c(SCC(=O)O)c3c(nc2c1)CCCC3 (stereo not drawn) | 2 | -5 | 3 | 97* | -11
COc1cc(/C=C/C(=O)OCC(=O)Nc2ccc3c(c2)OCCO3)ccc1O | 0 | -27 | 3 | 81* | 18
Cc1ccc(CNS(=O)(=O)c2ccc3c(c2)NC(=O)CS3)cc1 | -1 | 0 | 0 | 7 | 15
CC1CCN(c2c(NCC3CCC(C(=O)NCCc4ccccc4)CC3)c(=O)c2=O)CC1 (stereo not drawn) | -3 | -5 | 1 | . | -12
SMILES | PP1 inh | Calb FLC | PP5 primary | ALR inh | CSC inhib
CN(CC(=O)Nc1cccc2ccccc12)C(=O)c1ccc(NC(=O)CC#N)cc1 | . | . | . | 94* | -5
CCOC(=O)c1c(NC(=S)NCC2CCCO2)sc(C)c1C (stereo not drawn) | 2 | 85* | 4 | 9 | -10
COc1ccccc1NC(=O)N1CCCC1C(=O)Nc1ccc2c(c1)OCCO2 (stereo not drawn) | 1 | -12 | 4 | -2 | -15
O=C(CSCc1ccc(Cl)cc1)NCCSCc1ccco1 | -5 | -11 | -4 | 32 | -4
CCn1c(CSc2nc3ccccc3s2)n[nH]c1=S | -1 | 0 | 3 | 16 | -17
CCOC(=O)Cc1csc(NC(=O)CSc2nnc(-c3ccncc3)o2)n1 | -4 | 106* | -3 | 25 | -5
Cc1ccc(C)c(SCC(=O)Nc2nnc(-c3ccccc3)o2)c1 | 8 | 81* | 3 | -4 | 6
